In PubChem BioAssay (Tox21):
Results filed as inconclusive are left out. Calls of active or inactive are those of the source. Unless noted, calls come from the whole dose curve; as a rule, active = well fitted curve in the direction sought with a large enough effect in the repeat runs; inconclusive = weak or mixed curves; inactive = no such curve, though single readings can be large; an effect the other way counts as inactive or inconclusive.

Assays:
[1] = qHTS assay for small molecule agonists of the p53 signaling pathway (AID 651631; calls by dose curve; note: nearly all actives have a fitted effect of over 15% in size)
Outline: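 Read-out is beta-lactamase FRET fluorescence measured 2 h after substrate addition at room temperature, in HCT-116 cells with a p53 response element-driven reporter exposed to compounds for 16 h at 37 °C.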

[2] = qHTS assay for small molecules that induce genotoxicity in human embryonic kidney cells expressing luciferase-tagged ATAD5 (AID 651632); note: nearly all actives have a fitted effect of over 15% in size
Outline: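 DMSO vehicle served as the control. HEK293T reporter cells, 16 hr at 37C, then 30 min Amplite at room temperature; ATAD5 induction is measured as luciferase activity.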

[3] = qHTS assay for small molecule agonists of the p53 signaling pathway - cell viability (AID 651633; calls by dose curve;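 note: p53RE-bla HCT reporter cells with a stable beta-lactamase p53 reporter; nearly all actives have a fitted effect of over 30% in size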)
Outline: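 Viability counter-read: CellTiter-Glo luminescence (30 min, room temperature) in the same p53RE-bla plates. These plates had been exposed to compounds for 16 h at 37 C.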

[4] = qHTS assay for small molecules that induce genotoxicity in human embryonic kidney cells expressing luciferase-tagged ATAD5 - cell viability (AID 651634; calls by dose curve; note: nearly all actives have a fitted effect of over 25% in size)
Outline: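 Here HEK293T cells with the ATAD5 luciferase reporter are incubated with test compounds for 15.5 hr, and cytotoxicity is then gauged by measuring protease activity in live cells using fluorescence.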

[5] = qHTS assay for small molecule disruptors of the mitochondrial membrane potential - cell viability (AID 720634; calls by dose curve;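 note: human HepG2 liver cancer cells; nearly all actives have a fitted effect of over 20% in size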)
Outline: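 Viability of HepG2 cells is scored from ATP content by luminescence; cells are exposed to compound for 1 hr at 37 C and 5% CO2, then dosed with m-MPI dye before the CellTiter-Glo reagent.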

[6] = qHTS assay to test for compound auto fluorescence at 590 nm (red) in HepG2 cells (AID 720674)
Outline: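 1 hr compound incubation on HepG2 cells, 37 C, 5% CO2; plate read ex 540 nm / em 590 nm; intensities reported as Rose Bengal sodium equivalents.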

[7] = qHTS assay to test for compound auto fluorescence at 460 nm (blue) in HEK293 cells (AID 720678)
Outline: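 Auto fluorescence in the blue band was quantified as triamterene equivalency. HEK293 cells were seeded at 2,000/well, dosed after a 4-5 hr attachment, and kept overnight at 37C before the 405/460 nm reading.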

[8] = qHTS assay to test for compound auto fluorescence at 590 nm (red) in HEK293 cells (AID 720679)
Outline: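 Autofluorescence equivalency to Rose Bengal sodium, 540/590nm, in HEK293 cells exposed overnight to 23 nL compound per well.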

[9] = qHTS assay to test for compound auto fluorescence at 535 nm (green) in HEK293 cells (AID 720680)
[10] = qHTS assay to test for compound auto fluorescence at 460 nm (blue) in HEK293 cell free culture (AID 720681)
Outline: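 Blue fluorescence (Ex 405/Em 460 nm, triamterene-equivalent) was read immediately after pin transfer of compound or DMSO into medium (DMEM, 10% FBS) without cells.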

[11] = qHTS assay to test for compound auto fluorescence at 535 nm (green) in HEK293 cell free culture (AID 720682)
Outline: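 Fluorescein serves as the green reference fluorophore; each compound's intrinsic emission at 535 nm (excitation 485 nm) is reported as an equivalent amount of that dye, measured in serum-containing DMEM without cells.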

[12] = qHTS assay to test for compound auto fluorescence at 590 nm (red) in HEK293 cell free culture (AID 720683)
Outline: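 Red-channel autofluorescence of compounds in culture medium (DMEM, 10% FBS), no cells, measured at 540/590 nm. Rose Bengal sodium is the reference fluorophore for equivalence.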

[13] = qHTS assay to test for compound auto fluorescence at 590 nm (red) in HepG2 cell free culture (AID 720684)
Outline: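 No cells present: MEM + 10% FBS only. Compound pinned in, red label read (540/590 nm). Activity = fluorescence equivalent to Rose Bengal sodium.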

[14] = qHTS assay to test for compound auto fluorescence at 460 nm (blue) in HepG2 cell free culture (AID 720685)
Outline: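 Cell-free plates of MEM plus 10% FBS received 23 nL compound or DMSO vehicle; blue-channel (405/460 nm) intensity scored against triamterene as reference fluorophore.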

[15] = qHTS assay to test for compound auto fluorescence at 535 nm (green) in HepG2 cell free culture (AID 720686)
[16] = qHTS assay to test for compound auto fluorescence at 460 nm (blue) in HepG2 cells (AID 720687)
Outline: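 Blue-channel autofluorescence (Ex/Em 405/460 nm, triamterene-equivalent) was measured after 1 hr compound exposure at 37 C, 5% CO2. Cells were HepG2, plated overnight at 37 C in MEM plus 10% FBS.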

[17] = molecular target: Glucocorticoid receptor (Homo sapiens) (UniProt P04150); experiment: qHTS assay to identify small molecule antagonists of the glucocorticoid receptor (GR) signaling pathway (AID 720692; active = well fitted inhibition curve with a large enough effect in the signal ratio in the repeat runs, not every such curve was filed as active; the % refers to the signal ratio)
Outline: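 In a 1536-well cell format, compounds were added 4 h after seeding GR-bla HeLa cells, together with dexamethasone at 5 nM final; reporter activity was measured by FRET-substrate fluorescence following 18 h at 37 C.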

[18] = qHTS assay to test for compound auto fluorescence at 535 nm (green) in HepG2 cells (AID 720675)
[19] = molecular target: Glucocorticoid receptor (Homo sapiens) (UniProt P04150); experiment: qHTS assay to identify small molecule agonists of the glucocorticoid receptor (GR) signaling pathway (AID 720691; active = well fitted activation curve with a large enough effect in the signal ratio in the repeat runs, not every such curve was filed as active; the % refers to the signal ratio); conditions: GR-bla HeLa, beta-lactamase reporter ratio, 18 h; activation: at 62.4 µM (top of the series) unless noted
Outline: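 Compounds in DMSO, alongside positive controls, were added to GR-bla HeLa reporter cells and incubated 18 h at 37 C; GRE-driven beta-lactamase was detected by fluorescence after 2 h with FRET substrate at room temperature.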

[20] = qHTS assay for small molecule disruptors of the mitochondrial membrane potential (AID 720635)
Outline: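 Mitochondrial membrane potential tracked with Mito-MPS dye, red aggregates (ex 540/em 590 nm) against green monomers (ex 490/em 535 nm). Compound treatment 1 hr at 37C, dye 30 min in HepG2.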
% is set by controls: 0 for no effect and ±100 for the full control effect.

Glucocorticoid receptor (Homo sapiens), sequence (P04150 whole entry, looked up): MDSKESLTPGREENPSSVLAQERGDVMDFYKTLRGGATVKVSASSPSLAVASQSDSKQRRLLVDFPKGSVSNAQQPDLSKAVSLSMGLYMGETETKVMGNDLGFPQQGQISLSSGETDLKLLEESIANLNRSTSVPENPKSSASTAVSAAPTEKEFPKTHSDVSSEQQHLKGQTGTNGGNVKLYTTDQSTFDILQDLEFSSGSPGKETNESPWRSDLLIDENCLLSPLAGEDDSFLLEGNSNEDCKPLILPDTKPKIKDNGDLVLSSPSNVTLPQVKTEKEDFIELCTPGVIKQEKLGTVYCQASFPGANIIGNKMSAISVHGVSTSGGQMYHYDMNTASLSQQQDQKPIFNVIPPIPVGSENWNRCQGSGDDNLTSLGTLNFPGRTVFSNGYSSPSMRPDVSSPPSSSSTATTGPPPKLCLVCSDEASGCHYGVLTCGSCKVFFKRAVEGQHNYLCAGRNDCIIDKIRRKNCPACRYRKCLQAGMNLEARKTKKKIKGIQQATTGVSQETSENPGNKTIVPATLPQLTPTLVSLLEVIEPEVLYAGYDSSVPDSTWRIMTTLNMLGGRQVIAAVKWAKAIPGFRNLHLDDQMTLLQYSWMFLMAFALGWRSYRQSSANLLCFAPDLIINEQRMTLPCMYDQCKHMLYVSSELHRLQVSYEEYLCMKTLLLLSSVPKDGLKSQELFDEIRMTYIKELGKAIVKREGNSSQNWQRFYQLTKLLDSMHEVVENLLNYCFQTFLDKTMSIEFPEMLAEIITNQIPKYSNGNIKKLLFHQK

COC(=O)c1ccc(I)cc1S(=O)(=O)NC(=O)Nc1nc(C)nc(OC)n1
inactive: Potency [1] | Potency [2] | Potency [3] | Potency [4] | Potency [5] | Potency [6] | outcome [7] | Potency [8] | outcome [9] | outcome [10] | outcome [11] | Potency [12] | Potency [13] | outcome [14] | Potency [15] | outcome [16] | Potency [17]

C#CCN(C)CCCOc1ccc(Cl)cc1Cl
inactive: Potency [1] | Potency [2] | Potency [3] | Potency [4] | Potency [5] | Potency [18] | outcome [7] | Potency [8] | outcome [9] | outcome [10] | outcome [11] | Potency [12] | Potency [13] | outcome [16] | Potency [19] | Potency [17]

CC[N+]1(CC)CCC(=C(c2ccccc2)c2ccccc2)C1C (configuration not stated)
inactive: Potency [1] | Potency [2] | Potency [3] | Potency [4] | Potency [5] | Potency [6] | Potency [18] | outcome [7] | Potency [8] | outcome [9] | outcome [10] | outcome [11] | Potency [12] | Potency [13] | Potency [15] | outcome [16] | Potency [19] | Potency [17]

C[C@H]1C[C@H]2[C@@H]3CCC4=CC(=O)C=C[C@]4(C)[C@@]3(Cl)[C@@H](O)C[C@]2(C)[C@@]1(O)C(=O)CO
inactive: Potency [1] | Potency [2] | Potency [3] | Potency [4] | Potency [20] | Potency [6] | outcome [7] | Potency [8] | outcome [9] | outcome [10] | outcome [11] | Potency [12] | Potency [13] | outcome [14] | outcome [16]

CCCCC(CC)COC(=O)CCCCCCCCC(=O)OCC(CC)CCCC (configuration not stated)
inactive: Potency [1] | Potency [2] | Potency [3] | Potency [4] | Potency [6] | Potency [18] | outcome [7] | Potency [8] | outcome [9] | outcome [10] | outcome [11] | Potency [12] | Potency [13] | outcome [14] | Potency [15] | outcome [16] | Potency [19] | Potency [17]

CC/C=C\CCOC(=O)CC
inactive: Potency [1] | Potency [2] | Potency [3] | Potency [4] | Potency [6] | Potency [18] | outcome [7] | Potency [8] | outcome [9] | outcome [10] | outcome [11] | Potency [12] | Potency [13] | outcome [14] | Potency [15] | outcome [16]

CC(=O)NO
inactive: Potency [1] | Potency [2] | Potency [3] | Potency [4] | Potency [5] | Potency [6] | Potency [18] | outcome [7] | Potency [8] | outcome [9] | outcome [10] | outcome [11] | Potency [12] | Potency [13] | outcome [14] | outcome [16] | Potency [19] | Potency [17]

ClCCOCCOCCCl
inactive: Potency [1] | Potency [2] | Potency [3] | Potency [4] | Potency [6] | Potency [18] | Potency [8] | outcome [9] | outcome [10] | Potency [12] | Potency [13] | outcome [14] | Potency [15] | outcome [16]

O=[N+]([O-])c1cccc(S(=O)(=O)O)c1
inactive: Potency [1] | Potency [2] | Potency [3] | Potency [4] | Potency [6] | Potency [18] | outcome [7] | Potency [8] | outcome [9] | outcome [10] | outcome [11] | Potency [12] | Potency [13] | outcome [14] | Potency [15] | outcome [16] | Potency [17]

CN1CCN(C(c2ccccc2)c2ccccc2)CC1
inactive: Potency [1] | Potency [2] | Potency [3] | Potency [4] | Potency [5] | fluorescence, relative to Rose Bengal [6] 0.313% [at 18.6 µM] | fluorescence, % of fluorescein control [18] -0.189% [at 18.6 µM] | fluorescence, % of fluorescent control [8] -0.0303% [at 18.6 µM] | fluorescence, % of fluorescein [9] 0.0022% [at 18.6 µM] | fluorescence, % of fluorescent control [10] -0.0336% [at 18.6 µM] | fluorescence, % of fluorescent control [12] 0.0321% [at 18.6 µM] | fluorescence, % of Rose Bengal [13] -0.0854% [at 18.6 µM] | fluorescence, % of fluorescent control [14] -0.0233% [at 18.6 µM] | fluorescence, % of fluorescein control [15] 0.0024% [at 18.6 µM] | fluorescence, % of fluorescent control [16] 0.0094% [at 18.6 µM] | Potency [19]

CC(=O)c1ccc2c(c1)N(CCCN1CCC(CCO)CC1)c1ccccc1S2
inactive: Potency [1] | Potency [2] | Potency [3] | Potency [4] | Potency [5] | fluorescence, % of fluorescein control [18] 0.043% [at 18.6 µM] | fluorescence, % of triamterene [7] -0.0315% [at 18.6 µM] | fluorescence, % of fluorescent control [8] -0.278% [at 18.6 µM] | fluorescence, % of fluorescein [9] -0.0765% [at 18.6 µM] | fluorescence, % of fluorescent control [10] -0.0632% [at 18.6 µM] | activity change [11] -0.164% [at 18.6 µM] | fluorescence, % of fluorescent control [12] -0.134% [at 18.6 µM] | fluorescence, % of Rose Bengal [13] 0.583% [at 18.6 µM] | fluorescence, % of fluorescent control [14] -0.0052% [at 18.6 µM] | fluorescence, % of fluorescent control [16] -0.011% [at 18.6 µM] | Potency [19] | Potency [17]

CC1=CC=C(C(C)C)CC1
inactive: Potency [1] | Potency [2] | Potency [3] | Potency [4] | Potency [6] | outcome [7] | Potency [8] | outcome [9] | outcome [10] | outcome [11] | Potency [12] | Potency [13] | outcome [14] | Potency [15] | outcome [16]

CCCCC
inactive: Potency [1] | Potency [2] | Potency [3] | Potency [4] | Potency [5] | Potency [6] | Potency [18] | outcome [7] | Potency [8] | outcome [9] | outcome [10] | Potency [12] | Potency [13] | outcome [14] | Potency [15] | outcome [16] | Potency [17]

Nc1cccc([N+](=O)[O-])c1
inactive: Potency [1] | Potency [2] | Potency [3] | Potency [4] | Potency [5] | Potency [6] | outcome [7] | Potency [8] | outcome [10] | Potency [12] | Potency [13] | outcome [14] | Potency [15] | outcome [16] | Potency [19]

CCCCC(CC)COC(=O)COc1ccc(Cl)cc1Cl (configuration not stated)
inactive: Potency [1] | Potency [2] | Potency [3] | Potency [4] | Potency [20] | Potency [6] | Potency [18] | outcome [7] | Potency [8] | outcome [9] | outcome [10] | outcome [11] | Potency [12] | Potency [13] | Potency [15] | outcome [16] | Potency [19] | Potency [17]
